Data on seven compounds can be found in PubChem BioAssay (Tox21).

Values without a mark were called inactive. Results filed as inconclusive are left out. The source made the active and inactive calls. Unless noted, calls come from the whole dose curve.

Experiment [1] in a line: Nuclear factor erythroid 2-related factor 2/antioxidant responsive element (Nrf2/ARE) small molecule agonists: qHTS cell viability counter screen in human keratinocytes (AID 1919968; active = well fitted curve in the direction sought with a large enough effect in the repeat runs; an effect the other way counts as inactive or inconclusive; note: nearly all actives have a fitted effect of over 55% in size). In a few lines: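 Fluorescence read-out from CellTiter-Fluor after 1 h at 37 C. Wells held HaCaT-derived ARE-luciferase reporter cells (1,500/well) treated 23 h with DMSO-dissolved compounds. Run in the same wells as the luciferase agonist read.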

Experiment [2] is described as follows: Nuclear factor erythroid 2-related factor 2/antioxidant responsive element (Nrf2/ARE) small molecule agonists: luciferase reporter gene qHTS assay in human keratinocytes (AID 1919969; note: nearly all actives have a fitted effect of over 35% in size). (In general: In a reporter assay the amount or activity of a reporter protein is the signal.)
For experiment [3], the target named is KiSS-1 receptor (Homo sapiens) (UniProt Q969F8). The experiment is described as follows: Human kisspeptin (KISS1R) small molecule agonists, calcium flux assay in KISS1R-HEK293 cells (AID 1920064; active = well fitted curve in the direction sought with a large enough effect in the repeat runs; an effect the other way counts as inactive or inconclusive). In a few lines: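 Calcium flux read-out: kinetic fluorescence at Ex/Em=480/540, 1 s intervals over 3 min, after pin-tool compound addition to dye-loaded KISS1R-HEK293 cells. Fifteen concentrations, triplicates.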
In general terms: Calcium flux is commonly read through the fluorescence of an indicator in the cells.

Experiment [4] can be described thus: G protein-coupled receptor (GPCR) small molecule agonists, calcium flux assay: HEK293 wild type cell line counter screen (AID 1920065). The gist of the method:
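Agonist mode; 18 h seeding at 37 C, 1 h dye load at 37 C; compounds pinned from DMSO, ATP as positive control; kinetic fluorescence 480/540 nm, 3 min, 1 s reads; 15 concentrations, triplicate.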

A short description of experiment [5]: p53 small molecule agonists, cell-based qHTS assay with human liver microsomes (AID 1963577).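 Note: p53 response element beta-lactamase reporter cells with liver microsomes plus NADPH.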 In a few lines:
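16 h, 37 C exposure of p53RE-bla cells to compounds with human liver microsomes and NADPH (0.5 mg/mL final each); detection via LiveBLAzer mixture, 2 h dark at room temperature.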

A short description of experiment [6]: p53 small molecule agonists, cell-based qHTS assay with rat liver microsomes (AID 1963578). In a few lines:
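With rat liver microsomes and NADPH present (0.5 mg/mL final each), p53RE-bla cells are treated with compound for 16 h at 37 C. LiveBLAzer detection mixture is then applied for 2 h at room temperature in the dark.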
(In general: qHTS replaces the single test concentration by a dilution series.)

A short description of experiment [7]: p53 small molecule agonists, cell-based qHTS assay with human liver microsomes: qHTS cell viability counter screen (AID 1963579). Note: nearly all actives have a fitted effect of over 45% in size. The gist of the method:
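In this multiplexed counter screen, the reporter plates were subsequently treated with CellTiter-Glo so that cell viability, reflected by luminescence, could be recorded for p53RE-bla cells dosed 16 h with compounds under microsomal activation (HLM and NADPH).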

Experiment [8] can be described thus: p53 small molecule agonists, cell-based qHTS assay with rat liver microsomes: qHTS cell viability counter screen (AID 1963580). Note: nearly all actives have a fitted effect of over 45% in size. The gist of the method:
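After the beta-lactamase ratio was read, CellTiter-Glo was added to the same wells and luminescence measured at 30 min; cells had been treated 16 h at 37 C with compounds, rat liver microsomes and NADPH (0.5 mg/mL final each).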

A short description of experiment [9]: p53 small molecule agonists, cell-based qHTS assay: qHTS cell viability counter screen (AID 1963581). Note: nearly all actives have a fitted effect of over 45% in size. In a few lines: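 Cytotoxicity read-out: ATP-based luminescence (CellTiter-Glo, 30 min RT) measured in the same wells as the p53 reporter assay, HCT-116 p53RE-bla cells, 16 h compound exposure at 37 C.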
The nature of experiment [10]: p53 small molecule agonists, cell-based qHTS assay (AID 1963582; active = well fitted activation curve with a large enough effect in the signal ratio in the repeat runs, not every such curve was filed as active; the % refers to the signal ratio). The gist of the method: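 Fluorescence intensity read-out of a beta-lactamase reporter under a p53 response element. Cells were exposed to DMSO-dissolved compounds for 16 h at 37 C, then developed with FRET substrate for 2 h at RT.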
Experiment [11] addresses 5-hydroxytryptamine receptor 2A (Homo sapiens) (UniProt P28223). The experiment is described as follows: 5-hydroxytryptamine receptor 2A (HTR2A) small molecule antagonists, cell-based qHTS assay (AID 1963586). Note: nearly all actives have a fitted effect of over 45% in size. The gist of the method:
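CHO cells stably expressing human HTR2A were plated for 18 h at 37 C, then loaded with calcium dye for 1 h. Compounds were preincubated 5 min at room temperature before DOI (4 nM solution) was added. Kinetic fluorescence was read for 3 min.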

For experiment [12] the target is unchanged. The experiment is described as follows: 5-hydroxytryptamine receptor 2A (HTR2A) small molecule agonists, cell-based qHTS assay (AID 1963587). Note: nearly all actives have a fitted effect of over 30% in size. In a few lines:
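CHO cells stably expressing human HTR2A, plated 18 h, loaded with calcium dye 1 h at 37 C. Agonist mode: compounds added and intracellular calcium fluorescence recorded kinetically for 2 min at 1 sec intervals.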

Experiment [13] has as its target Muscarinic acetylcholine receptor M1 (Homo sapiens) (UniProt P11229). The experiment is described as follows: Cholinergic receptor muscarinic 1 (CHRM1) small molecule antagonists, cell-based qHTS assay (AID 1963588). Note: nearly all actives have a fitted effect of over 40% in size. In a few lines:
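Compounds were tested at 15 concentrations in three independent runs. Dye-loaded CHRM1-CHO cells were exposed 5 min at room temperature before stimulation by acetylcholine added at 50nM. Intracellular calcium was read kinetically on FDSS for 3 min.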

For experiment [14] the target is unchanged. Put plainly: Cholinergic receptor muscarinic 1 (CHRM1) small molecule agonists, cell-based qHTS assay (AID 1963589). Note: nearly all actives have a fitted effect of over 35% in size. In a few lines: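 Calcium flux read-out: kinetic fluorescence at 1 sec intervals after pin-tool compound addition to dye-loaded CHRM1-CHO cells (human M1). Agonist mode; 15 concentrations tested in triplicate independent runs.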
A short description of experiment [15]: cAMP Responsive Elements (CRE) small molecule agonists, cell-based qHTS assay (AID 1963590). In a few lines:
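Beta-lactamase reporter readout: LiveBLAzer B/G FRET substrate, 2 h at room temperature, added after 3 h compound treatment of CRE-bla HEK 293T cells at 37 C/5% CO2.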

Experiment [16] is described as follows: cAMP Responsive Elements (CRE) small molecule antagonists, cell-based qHTS assay (AID 1963591; active = well fitted inhibition curve with a large enough effect in the signal ratio in the repeat runs, not every such curve was filed as active; the % refers to the signal ratio). In a few lines:
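HEK293T CRE-bla; 18 h preincubation; compound pin-transfer; NKH477 0.25 uM final, 3 h, 37 C; LiveBLAzer FRET substrate 2 h RT.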

The target in experiment [17] is Beta-2 adrenergic receptor (Homo sapiens) (UniProt P07550). Put plainly: Adrenergic beta2 receptor (ADRB2) small molecule antagonists, cell-based qHTS assay (AID 1963592). Note: nearly all actives have a fitted effect of over 50% in size. Note: potency is the fitted concentration of half-maximal effect. The gist of the method:
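Assay format: CHO-ADRB2 cells, 18-20hr seeding at 37C/5% CO2, then compound plus 1nM isoproterenol agonist mix for 0.5hr RT. Homogeneous time-resolved fluorescence cAMP detection after 1hr, expressed as 665/615 nm ratio.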

Experiment [18] deals with D(2) dopamine receptor (Homo sapiens) (UniProt P14416). Put plainly: Dopamine D2 receptor (DRD2) small molecule antagonists, cell-based qHTS assay (AID 1963595; active = well fitted inhibition curve with a large enough effect in the signal ratio in the repeat runs, with a control signal flat; the % refers to the signal ratio). The gist of the method: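 In this cell-based antagonist screen, compounds act for 10 min at room temperature before a 30 min challenge with 12 nM quinpirole and 200 nM NKH477. cAMP is quantified by HTRF competition in DRD2-HEK293 cells containing 0.1 mM Ro20-1724.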

For experiment [19] the target is unchanged. Put plainly: Dopamine D2 receptor (DRD2) small molecule agonists, cell-based qHTS assay (AID 1963594). Note: nearly all actives have a fitted effect of over 35% in size. The gist of the method:
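HEK293 cells stably expressing human DRD2, pre-treated with PDE inhibitor Ro20-1724 (0.1 mM final) and compound 10 min at room temperature, then stimulated with NKH477 (200nM […]) for 30 min. cAMP read by HTRF (665/620 nm).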

5-hydroxytryptamine receptor 2A (Homo sapiens), sequence (P28223 whole entry, looked up): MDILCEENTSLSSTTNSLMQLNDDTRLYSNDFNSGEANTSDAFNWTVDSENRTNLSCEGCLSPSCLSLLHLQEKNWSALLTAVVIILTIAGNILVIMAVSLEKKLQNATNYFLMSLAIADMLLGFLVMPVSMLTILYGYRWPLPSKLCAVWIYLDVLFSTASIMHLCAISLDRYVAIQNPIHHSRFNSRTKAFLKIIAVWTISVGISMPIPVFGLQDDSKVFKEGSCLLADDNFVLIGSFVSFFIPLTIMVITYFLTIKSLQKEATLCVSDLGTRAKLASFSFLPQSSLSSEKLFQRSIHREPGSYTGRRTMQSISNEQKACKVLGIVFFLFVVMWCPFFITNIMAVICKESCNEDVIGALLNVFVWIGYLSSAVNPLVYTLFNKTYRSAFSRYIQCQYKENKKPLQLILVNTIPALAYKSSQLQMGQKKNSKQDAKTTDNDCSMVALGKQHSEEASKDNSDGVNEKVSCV
D(2) dopamine receptor (Homo sapiens), sequence (P14416 whole entry, looked up): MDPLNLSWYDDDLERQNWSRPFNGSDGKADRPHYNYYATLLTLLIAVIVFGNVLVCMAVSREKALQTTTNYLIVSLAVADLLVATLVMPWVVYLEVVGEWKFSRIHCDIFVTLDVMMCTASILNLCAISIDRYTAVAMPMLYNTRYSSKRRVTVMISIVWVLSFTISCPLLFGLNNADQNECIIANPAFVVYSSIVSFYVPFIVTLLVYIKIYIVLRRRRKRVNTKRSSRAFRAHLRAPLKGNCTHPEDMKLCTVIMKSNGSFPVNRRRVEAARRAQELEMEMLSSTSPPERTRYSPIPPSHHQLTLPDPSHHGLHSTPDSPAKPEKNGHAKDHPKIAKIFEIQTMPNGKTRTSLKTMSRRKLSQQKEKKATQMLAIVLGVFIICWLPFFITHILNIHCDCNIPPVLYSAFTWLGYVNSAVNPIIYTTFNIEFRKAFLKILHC
Muscarinic acetylcholine receptor M1 (Homo sapiens), sequence (P11229 whole entry, looked up): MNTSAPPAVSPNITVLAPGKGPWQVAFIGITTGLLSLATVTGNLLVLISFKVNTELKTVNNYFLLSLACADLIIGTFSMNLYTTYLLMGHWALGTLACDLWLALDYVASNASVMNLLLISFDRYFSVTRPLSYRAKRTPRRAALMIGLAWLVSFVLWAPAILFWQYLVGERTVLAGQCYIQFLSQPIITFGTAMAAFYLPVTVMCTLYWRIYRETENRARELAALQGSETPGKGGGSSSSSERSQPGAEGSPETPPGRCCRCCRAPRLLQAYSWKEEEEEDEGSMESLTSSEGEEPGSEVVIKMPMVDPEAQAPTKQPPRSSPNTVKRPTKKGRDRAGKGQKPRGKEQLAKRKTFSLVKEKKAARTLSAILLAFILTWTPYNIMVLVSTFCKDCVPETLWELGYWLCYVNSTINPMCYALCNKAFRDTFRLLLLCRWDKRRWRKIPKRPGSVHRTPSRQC
Beta-2 adrenergic receptor (Homo sapiens), sequence (P07550 whole entry, looked up): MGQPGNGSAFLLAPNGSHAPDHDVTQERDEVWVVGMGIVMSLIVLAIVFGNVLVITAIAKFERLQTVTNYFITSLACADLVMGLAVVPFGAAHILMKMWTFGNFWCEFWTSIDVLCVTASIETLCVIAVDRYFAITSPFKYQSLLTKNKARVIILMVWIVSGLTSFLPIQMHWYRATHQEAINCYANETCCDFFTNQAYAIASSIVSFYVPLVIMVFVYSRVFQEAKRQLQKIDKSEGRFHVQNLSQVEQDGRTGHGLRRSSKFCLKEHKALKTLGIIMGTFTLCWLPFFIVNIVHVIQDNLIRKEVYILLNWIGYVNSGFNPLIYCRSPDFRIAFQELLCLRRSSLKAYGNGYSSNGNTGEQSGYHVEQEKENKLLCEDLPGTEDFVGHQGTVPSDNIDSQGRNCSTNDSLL
KiSS-1 receptor (Homo sapiens), sequence (Q969F8 whole entry, looked up): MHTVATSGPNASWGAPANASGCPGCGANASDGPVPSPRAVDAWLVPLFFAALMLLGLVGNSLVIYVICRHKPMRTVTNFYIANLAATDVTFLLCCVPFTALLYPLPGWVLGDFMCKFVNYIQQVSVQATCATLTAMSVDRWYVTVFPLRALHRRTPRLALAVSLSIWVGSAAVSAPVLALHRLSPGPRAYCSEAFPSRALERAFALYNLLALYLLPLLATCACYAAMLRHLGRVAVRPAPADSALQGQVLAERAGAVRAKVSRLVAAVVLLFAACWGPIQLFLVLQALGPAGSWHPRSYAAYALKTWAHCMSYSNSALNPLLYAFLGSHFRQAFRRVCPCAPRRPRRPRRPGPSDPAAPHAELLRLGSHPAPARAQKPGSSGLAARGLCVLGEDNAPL

With `CC(C)(C)NCC(O)COc1ccc(NC(=O)NC2CCCCC2)cc1` (stereo unspecified), the Potency entry in experiment [1], in experiment [2], in experiment [5], in experiment [6], in [7] and in experiment [8] was “inactive” in each case. The Potency entry in experiment [9], in experiment [10], in [11], in experiment [12], in [13] and in [14] was “inactive” in each case. Further, the Potency entry in [15], in [16] and in [18] was “inactive” throughout. Further, the outcome in [3] and in experiment [4] was inactive. Further, in experiment [17], the Potency was 4.73 µM (active).
On to `CCCCCCCC/C=C\CCCCCCCC(=O)OC[C@@H](O)[C@H]1OC[C@H](O)[C@H]1O`, for which the Potency entry in experiment [1], in experiment [2], in experiment [5], in experiment [6], in experiment [7] and in [8] was “inactive” in each case. Further, the Potency result in [9], in experiment [10], in [12], in experiment [13], in experiment [14] and in [16] was “inactive” in each case. Moreover, the Potency entry in [17] is “inactive”. The result in experiment [3] and in experiment [4] was inactive.
As to `Cc1cccc(C)c1NC(=O)CN1CCCC1`, the Potency result in experiment [1], in experiment [2], in [5], in experiment [6], in [7] and in experiment [8] was “inactive” in each case. Besides, the Potency entry in [9], in [10], in experiment [12], in experiment [13], in experiment [15] and in [16] was “inactive” throughout. In addition, the Potency result in experiment [17] was “inactive”. The outcome in experiment [3] and in [4] was inactive.
For the compound `COC(=O)CCc1ccc(OCC(O)CNC(C)C)cc1` (stereo unspecified), the Potency result in [1], in [2], in [5], in experiment [6], in experiment [7] and in experiment [8] was “inactive” each time. Further, the Potency result in [9], in [10], in [15] and in experiment [16] was “inactive” each time. Further, the outcome in [3] and in [4] was inactive. Also, the Potency in experiment [17] is 9.44 µM (active).
`CCCCOC(=O)[C@@H](C)Oc1ccc(Oc2ccc(C(F)(F)F)cn2)cc1`: the Potency result in experiment [1], in experiment [2], in [5], in experiment [6], in experiment [7] and in experiment [8] was “inactive” each time. The Potency result in experiment [9], in experiment [10], in experiment [11], in experiment [12], in [13] and in [14] was “inactive” each time. Besides, the Potency result in experiment [16], in [17], in experiment [19] and in experiment [18] was “inactive” throughout. For the same compound, the outcome in experiment [3] and in experiment [4] was inactive.
In the case of `N#Cc1c(F)cccc1F`, the Potency entry in experiment [1], in experiment [2], in [5], in [6], in experiment [7] and in [8] was “inactive” throughout. The Potency entry in experiment [9], in [10], in experiment [12], in experiment [13], in [14] and in experiment [15] was “inactive” throughout. Besides, the Potency result in experiment [16], in experiment [17], in experiment [19] and in experiment [18] was “inactive” in each case. Also, the result in experiment [3] and in experiment [4] was inactive.
As to `Cc1cc(C)c(O)c(C(C)(C)C)c1`, the Potency entry in experiment [1], in experiment [2], in experiment [5], in experiment [6], in experiment [7] and in experiment [8] was “inactive” in each case. Also, the Potency entry in [9], in experiment [10], in [14], in experiment [17], in [19] and in experiment [18] was “inactive” in each case. Further, the result in [3] and in experiment [4] was inactive.
